Screening data: PubChem, National Center for Advancing Translational Sciences (NCATS)
L3MBTL1 inh: inhibitors of human L3MBTL1. Q9Y468. AlphaScreen L3MBTL1–H3K9me1 peptide binding. Potency, µM (series often up to 57.1 µM), for the others: top-dose activity, negative = inhibition, actives largely listed as inhibitors. 230,000 compounds, 0.66% hits. AID 485360; further: on the % scale 0 is the no-effect control and ±100 the full control effect; nearly all actives have a fitted effect of over 60% in size
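AlphaScreen assay: L3MBTL1 (50 nM final) was preincubated 30 min at room temperature with biotinylated H3(1-15)K9me1 peptide (75 nM final), then 30 min with library compounds; streptavidin donor and nickel chelate acceptor beads (10 ug/mL final) added, 30 min dark.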
POLB inh: blocks human DNA polymerase beta activity. P06746. AID 485314. 340,000 compounds, 1.3% hits. Potency, µM (highest dose often 114 µM), inactives show at the top dose activity change, negative = inhibition, hits mostly inhibitors. Pol beta primer extension/strand displacement, fluorescence kinetic; further: on the % scale 0 is the no-effect control and ±100 the full control effect
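10 nM enzyme + cpd, 15 min RT; start with substrate 50 nM final; read 0 min and after 10 min RT. Corrected, normalized data; 4-parameter Hill curve fit.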
Pol eta inh-1: blocks human DNA polymerase eta activity; AID 588591; Potency, µM (highest dose often 114 µM), for the others: at the top dose activity change, negative = inhibition, most hits filed as inhibitors; recombinant Pol eta, fluorescent DNA replication assay; Q9Y253; 390,000 compounds, 1.2% hits; further: on the % scale 0 is the no-effect control and ±100 the full control effect
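Fluorescent replication assay: 50 nM final substrate added after a 15 min room-temperature compound preincubation with 10 nM enzyme. Signal taken at 0 min and again at 10 min.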
APEX1 inh: blocks human APE1 abasic DNA cleavage; Potency, µM (top dose mostly 65.8 µM), inactives show at the top dose activity change, negative = inhibition, hits mostly inhibitors; AID 2517; P27695; 350,000 compounds, 0.35% hits; recombinant APE1, TAMRA/BHQ-2 abasic DNA cleavage fluorescence;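 further: plate controls were vehicle for no effect and reference inhibitor for full effect; nearly all actives have a fitted effect of over 55% in size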
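Compound pre-exposure to 0.75 nM APE1, 15 min at ambient temperature. Reaction initiated with 50 nM TAMRA/BHQ-2 THF substrate, read immediately in kinetic mode, 525 nm excitation, 598 nm emission.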
Pol kappa inh-1: inhibitors of human DNA polymerase kappa | Q9UBT6 | purified Pol kappa, fluorescent DNA synthesis assay, 10 min | Potency, µM (top dose mostly 107 µM), without a hit: at the highest dose activity, negative = inhibition, actives largely listed as inhibitors | 400,000 compounds, 0.53% hits; further: on the % scale 0 is the no-effect control and ±100 the full control effect
Target sequence (Q9UBT6 whole entry, looked up): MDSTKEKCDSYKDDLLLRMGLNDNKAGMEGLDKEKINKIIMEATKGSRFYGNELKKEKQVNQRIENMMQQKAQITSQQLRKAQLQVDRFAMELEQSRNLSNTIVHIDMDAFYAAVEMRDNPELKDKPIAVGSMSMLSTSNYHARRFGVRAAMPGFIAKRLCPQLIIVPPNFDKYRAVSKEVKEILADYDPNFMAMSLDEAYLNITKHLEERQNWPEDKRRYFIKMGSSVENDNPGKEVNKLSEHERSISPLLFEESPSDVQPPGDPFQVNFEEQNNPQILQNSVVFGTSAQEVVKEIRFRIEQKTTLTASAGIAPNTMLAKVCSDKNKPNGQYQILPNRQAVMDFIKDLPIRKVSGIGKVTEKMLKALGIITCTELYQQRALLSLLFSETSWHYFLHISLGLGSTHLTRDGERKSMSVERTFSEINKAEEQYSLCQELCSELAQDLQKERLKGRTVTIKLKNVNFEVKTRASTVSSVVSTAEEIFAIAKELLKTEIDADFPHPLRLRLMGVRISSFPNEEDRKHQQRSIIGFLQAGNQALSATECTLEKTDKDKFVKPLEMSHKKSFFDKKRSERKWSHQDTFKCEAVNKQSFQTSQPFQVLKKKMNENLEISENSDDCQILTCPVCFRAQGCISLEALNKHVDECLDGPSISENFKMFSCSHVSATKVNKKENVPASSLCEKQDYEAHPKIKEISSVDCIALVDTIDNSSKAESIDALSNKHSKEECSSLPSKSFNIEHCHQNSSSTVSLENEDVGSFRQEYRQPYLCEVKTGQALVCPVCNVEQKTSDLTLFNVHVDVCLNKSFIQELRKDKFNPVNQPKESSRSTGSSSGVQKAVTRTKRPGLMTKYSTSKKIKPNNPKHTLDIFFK
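Enzyme at 10 nM met test compounds for 15 min at room temperature. Substrate addition (50 nM final) began the reaction, which was monitored by fluorescence at 0 and 10 min.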
Pol iota inh: DNA polymerase iota (human) inhibition | Pol iota fluorescent replication assay, 10 min | AID 588590 | 390,000 compounds, 1% hits | Potency, µM (highest dose often 115 µM), without a hit: at the highest dose activity, negative = inhibition, usual class: inhibitors | Q9UNA4
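Fluorescent replication assay read twice, at 0 min and 10 min after adding 50 nM (final) substrate. Enzyme (10 nM) and compounds were first incubated 15 min at room temperature; enzyme-free buffer wells were negative controls.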
Pol kappa inh-2: Pol kappa (human) inhibition, cherry-pick confirmation | AID 720501 | 920 compounds, 76% hits | shares compounds with Pol eta inh-1 | purified Pol-kappa, fluorescent strand-displacement substrate | Potency, µM, hits mostly inhibitors
Pol eta inh-2: Pol eta (human) inhibition, cherry-pick confirmation; Potency, µM, usual class: inhibitors; 2,600 compounds, 64% hits; Pol eta primer extension, TAMRA/BHQ fluorescence, 10 min; shares compounds with Pol eta inh-1; AID 720502
* hit, by the source's call; [ ] = remark or other dose. Rows were chosen to be rich in hits. Some 2.5% of all compounds tested hit in one or more screens of this group. The call rests on the fitted dose curve; in most records, active means well fitted curve in the direction sought with a large enough effect; inconclusive means small, poorly fitted or top-dose-only effect, or another doubt; inactive means no such curve, though single readings can be large; an effect the other way counts as inactive or inconclusive. Potency means the concentration at half of the fitted maximal effect.

C[C@@H]1Cc2c(O)c(O)cc(O)c2C(=O)O1 was read as POLB inh 2.8µM*, Pol eta inh-1 22µM*, APEX1 inh inconclusive, Pol kappa inh-1 79µM*, Pol iota inh inconclusive and Pol eta inh-2 67*.
Screening COc1ccc(C2=Nn3c(nnc3-c3ccccc3OC)SC2)cc1O[C@H]1CCOC1 returned APEX1 inh 2% and Pol kappa inh-2 2.7*.
For C/C(=N\Nc1ccc(C(=O)O)cc1)c1ccc(Br)cc1 the results were L3MBTL1 inh inconclusive, POLB inh 20µM*, Pol eta inh-1 13µM*, APEX1 inh 25µM*, Pol kappa inh-1 inconclusive, Pol iota inh 40µM* and Pol eta inh-2 27*.
COc1cc(OC)c(OC)cc1/C=C/c1ccc2ccccc2[n+]1C was read as Pol kappa inh-1 -27% and Pol iota inh -10%.
Screening CC(=O)O[C@@]12CO[C@@H]1C[C@H](O)[C@@]1(C)C(=O)[C@H](O)C3=C(C)[C@@H](OC(=O)C(O)[C@@H](NC(=O)OC(C)(C)C)c4ccccc4)C[C@@](O)([C@@H](OC(=O)c4ccccc4)[C@H]21)C3(C)C (stereo partly drawn) returned Pol kappa inh-1 -3%[19.4 µM] and Pol iota inh -10%.
`Oc1ccc(/C=N/Nc2ncnc3c2ncn3Cc2ccccc2)cc1O` gave L3MBTL1 inh -15%, POLB inh 3.5µM*, Pol eta inh-1 3.2µM*, APEX1 inh inconclusive, Pol kappa inh-1 inconclusive, Pol iota inh 2.2µM* and Pol eta inh-2 48*.
`CCC(CC)C(=O)Nc1nnc(S(=O)(=O)N(CC)c2ccc(OC)cc2)s1` gave POLB inh 22%, Pol eta inh-1 -17%, APEX1 inh 7%, Pol kappa inh-1 -6% and Pol iota inh 121%.
Screening O=S(=O)(c1ccc2nc(Nc3ccc(Br)cc3F)ccc2c1)N1CCCC1 returned POLB inh -1%, Pol eta inh-1 -8%, Pol kappa inh-1 4% and Pol iota inh 1%.
Screening COc1ccc(C(=O)O)cc1NC(=S)NC(=O)CSc1ccc(Cl)cc1 returned POLB inh -1%, Pol eta inh-1 5%, APEX1 inh 15%, Pol kappa inh-1 -3% and Pol iota inh 109%.
C#Cc1ccc([C@H]2C=C(C(=O)O)O[C@@H](OCc3ccc(CO)cc3)C2)cc1 was read as L3MBTL1 inh -24%, POLB inh 28µM*, Pol eta inh-1 35µM*, APEX1 inh 32µM*, Pol kappa inh-1 inconclusive, Pol iota inh inconclusive and Pol kappa inh-2 42*.
CCOC(=O)c1c(C)[nH]c(N=Nc2cc(C(=O)O)cc(C(=O)O)c2)c1C was read as POLB inh -1%, Pol eta inh-1 18µM*, APEX1 inh -12%, Pol kappa inh-1 inconclusive, Pol iota inh inconclusive and Pol eta inh-2 9.5*.
For CC1(C(=O)NNC(=O)c2ccc(=O)oc2)CC1Br (stereo not drawn) the results were L3MBTL1 inh -25%, POLB inh inconclusive, Pol eta inh-1 20µM*, APEX1 inh 5%, Pol kappa inh-1 inconclusive, Pol iota inh inconclusive and Pol eta inh-2 34*.
O=C1NC(=S)S/C1=C\c1cc(Cl)ccc1Cl was read as Pol eta inh-1 40µM*, Pol kappa inh-1 -7%, Pol iota inh inconclusive and Pol kappa inh-2 inconclusive.
CC(C)C(CC(=O)NCc1ccco1)c1ccco1 (stereo not drawn) was read as L3MBTL1 inh -15%, POLB inh inconclusive, Pol eta inh-1 18µM*, APEX1 inh 13%, Pol kappa inh-1 inconclusive, Pol iota inh inconclusive and Pol eta inh-2 inconclusive.
`O=C(O)c1cccc(NC(=O)c2ccc3c(c2)C(=O)N(Cc2ccco2)C3=O)c1` gave L3MBTL1 inh -24%, POLB inh inconclusive, Pol eta inh-1 18µM*, APEX1 inh 7%, Pol kappa inh-1 inconclusive, Pol iota inh 50µM*, Pol kappa inh-2 67* and Pol eta inh-2 43*.
N#C/C(=C\c1ccc(-c2ccc(Cl)c(C(=O)O)c2)o1)c1nc2ccccc2[nH]1 was read as L3MBTL1 inh -28%, POLB inh inconclusive, Pol eta inh-1 22µM*, APEX1 inh 27µM*, Pol kappa inh-1 -25%, Pol iota inh 22µM* and Pol eta inh-2 60*.
Screening CC(CC(=O)c1ccccc1)=NCC(O)CN=C(C)CC(=O)c1ccccc1 (stereo not drawn) returned Pol eta inh-1 -8%.
Screening CCOC(=O)[C@@H]1[C@H]2COc3ccccc3[C@@H]2N2C(=O)N(c3ccc(C(F)(F)F)cc3)C(=O)[C@]12C returned Pol eta inh-1 inconclusive, Pol kappa inh-1 0% and Pol iota inh -30%.
`CCN(CC)CCN1C(=O)c2cccc3cc(N)cc(c23)C1=O` gave L3MBTL1 inh -1%, POLB inh inconclusive, Pol eta inh-1 -15%, APEX1 inh inconclusive, Pol kappa inh-1 inconclusive and Pol iota inh inconclusive.
`CCCOc1ccc(C2c3c(oc4ccccc4c3=O)C(=O)N2c2nc(C)c(C(=O)OCC)s2)cc1` (stereo not drawn) gave POLB inh 3%, Pol eta inh-1 -4%, Pol kappa inh-1 -5% and Pol iota inh 18%.
Screening COC(C(=O)N/N=C(\C)c1ccc(C(C)(C)C)cc1)c1ccccc1 (stereo not drawn) returned L3MBTL1 inh 6%, POLB inh 37%, Pol eta inh-1 -21%, APEX1 inh -18%, Pol kappa inh-1 -9% and Pol iota inh 151%.
O=c1c2ccccc2sc2ccccc12 was read as Pol eta inh-1 9%, Pol kappa inh-1 -6% and Pol iota inh 116%.
`Nc1nonc1C(=O)N/N=C/c1ccc(-c2ccc(Cl)c(C(=O)O)c2)o1` gave L3MBTL1 inh -92%, POLB inh inconclusive, Pol eta inh-1 13µM*, APEX1 inh 3%, Pol kappa inh-1 inconclusive, Pol iota inh 22µM* and Pol eta inh-2 48*.
`CCOC(=O)c1c(NC(=O)/C=C/c2ccccc2)sc2c1CCCC2` gave POLB inh 4%, Pol eta inh-1 -25%, Pol kappa inh-1 -3% and Pol iota inh 27%.
